PubChem BioAssay AID624297 (National Center for Advancing Translational Sciences (NCATS), 2012)
The campaign covered roughly 340,000 compounds. About 6,200 (1.8%) were called active. Where a call stands in place of a potency, no number is given. About 10% were inconclusive and are not listed. This is one part of a sample in which actives are shown more often than they occur. Calls follow the shape of the dose curve; as a rule, active = well fitted activation curve with a large enough effect; inconclusive = small, poorly fitted or top-dose-only effect; inactive = no such curve, though single readings can be large or run the other way.

test: A quantitative high throughput screen for small molecules that induce DNA re-replication in SW480 colon adenocarcinoma cells.; also: nearly all actives have a fitted effect of over 55% in size; details: Hoechst DNA content imaging, 48 h; series mostly up to 46.1 µM
Procedure, shortened: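 Treated cells incubate 48 hr (37 C, 5% CO2), are stained 40 min with Hoechst, and nuclear fluorescence is enumerated; a rise in nuclei with high DNA signal marks re-replication.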
Potency is read from the fitted curve at half-maximal effect.

SMILES | Potency
CC1=C(C)CC(C(=O)NNC(=O)c2csc3c2CCC(C(C)(C)C)C3)C(C(=O)O)C1 (stereo unspecified) | 29.1 µM (active)
O=C(NCCc1ccc(F)cc1)c1ccc2nccnc2c1 | inactive
Cc1ccc(OCCCn2c(=O)oc3ccccc32)cc1 | inactive
COC(=O)Cc1nc2c(N)nc(N)nc2[nH]c1=O | inactive
CCOC(=O)c1ccccc1NS(=O)(=O)c1c(C)nc2sccn2c1=O | inactive
N#C/C(=C(/O)COC(=O)COc1ccc(Cl)cc1)c1nc2ccccc2[nH]1 | 29.1 µM (active)
Cc1noc(C)c1S(=O)(=O)N(C)C[C@H]1Oc2c(NC(=O)Nc3ccc4c(c3)OCO4)cccc2C(=O)N([C@H](C)CO)C[C@@H]1C | inactive
Cc1ccc(-c2csc(C(C#N)=C(O)CN3CCN(C(=O)c4ccco4)CC3)n2)cc1 | inactive
O=C(COC(=O)c1ccccc1O)NCc1ccco1 | inactive
CC1=CC(C)(C)Nc2ccc(OC(=O)CN3C(=O)C4CCCCC4C3=O)cc21 (stereo unspecified) | 20.6 µM (active)
C=CCN1C=C(C(=O)c2ccccc2)C(=O)CC1 | inactive
CCOC(=O)C1=C(CN2CCc3ccccc32)NC(=O)NC1c1ccc(Cl)cc1 (stereo unspecified) | 7.31 µM (active)
NS(=O)(=O)c1ccc(CCNc2nc(C(F)(F)F)nc3ccccc23)cc1 | inactive
O=C(COc1cccnc1[N+](=O)[O-])Nc1ccc(Cl)cc1F | inactive
O=C(CN1C(=O)NC2(CCCC2)C1=O)Nc1cc(C(F)(F)F)ccc1N1CCOCC1 | inactive
CCc1ccc(NC(=O)Cn2nnc(C(=O)NCc3ccc(OC)cc3)c2N)cc1 | inactive
Cc1ccc(Nc2c(O)nc[nH]c2=O)cc1C | inactive
CN(CCc1ccccc1)C(=O)c1cccc(NC(=O)Cc2cccc(NC(=O)C3CCCN(C(=O)CCc4ccccc4)C3)c2)c1 (stereo unspecified) | inactive
CCCCOc1ccc(C(=O)NN2CCN(C)CC2)cc1 | inactive
COc1ccc(S(=O)(=O)N(CC(=O)N/N=C/c2ccccc2C(=O)O)c2ccccc2OC)cc1 | inactive
CCCn1nc(NS(=O)(=O)c2ccc(F)cc2)c2cc3ccccc3nc21 | inactive

SMILES | Potency
O=C(NNC(=O)c1ccc2ccccc2c1)c1ccc(Cl)cc1 | inactive
O=C(/C=C/c1ccc([N+](=O)[O-])o1)NNC(=O)c1ccc(F)cc1 | 3.66 µM (active)
O=C(c1[nH]ncc1-c1ccc(Cl)cc1)C1CO1 (stereo unspecified) | 16.4 µM (active)
O=C(NCc1ccc2c(c1)OCO2)c1cc(F)c(F)cc1Cl | inactive
O=C(NCC1CCCCC1)NCC1CCCCC1 | inactive
O=C(Nc1cccc(Cl)c1N1CCOCC1)c1ccc2c(c1)OCCO2 | 2.31 µM (active)
CCOC(=O)C1=C(CN2CCCCCC2)NC(=O)NC1c1cccc([N+](=O)[O-])c1 (stereo unspecified) | inactive
Cc1c(Cl)cnc(NC(=O)COC(=O)C2CCCC2)c1Cl | inactive
CC(=O)Nc1ccc(OCC(=O)NCc2ccc(C)cc2)cc1 | inactive
C[C@H]1CN([C@@H](C)CO)C(=O)Cc2cc(NS(C)(=O)=O)ccc2O[C@@H]1CN(C)CC1CC1 | inactive
CC1CCCN(C(=O)Cn2c(=O)oc3cc(S(=O)(=O)N4CCCCC4C)ccc32)C1 (stereo unspecified) | inactive
Nc1nc(-c2sc3nc4c(cc3c2N)CCCC4)nc(N2CCOCC2)n1 | 10.3 µM (active)
CC(C)Cn1c(N)c(C(=O)NCc2cccs2)c2nc3ccccc3nc21 | 5.17 µM (active)
O=C1NC(c2ccccc2)Cc2ccncc21 (stereo unspecified) | inactive
COc1ccc(CCNC(=O)COC(=O)c2cc(=O)c3ccccc3o2)cc1 | inactive
CC(=O)C(CC(=O)N1CCCC1)C(=O)Nc1ccc(Cl)cc1 (stereo unspecified) | inactive
Cc1ccc(C(=O)Nc2ccccc2-c2ccccc2)cc1S(=O)(=O)Nc1ccccc1 | inactive
Cc1cc(C)nc(SCC(=O)c2ccc(Cl)cc2)n1 | inactive
Oc1c(C(c2ccccn2)N2CCOCC2)ccc2cccnc12 (stereo unspecified) | inactive
CCOC(=O)[C@@H]1[C@H]2COc3ccc(Br)cc3[C@H]2N2C(=O)N(c3ccc(C)cc3)C(=O)[C@@]12C | inactive
CCC(C)c1ccc(NC(=O)COC(=O)C2CCCC2)cc1 (stereo unspecified) | inactive

SMILES | Potency
CCOC(=O)C1=C(C)c2ccccc2OC1C(=O)OCC (stereo unspecified) | inactive
NN=C(NN=Cc1ccccc1)c1ccccc1 | inactive
C=CC(=O)Nc1ccc(Nc2ccnc(Nc3ccc(N4CCN(C)CC4)cc3)n2)cc1 | inactive
Cc1cccc(C2=N/C(=C/c3cccs3)C(=O)O2)c1 | 4.61 µM (active)
COc1ccc(Cn2cc(CN3CCS(=O)(=O)N(Cc4ccc(-c5cccc(Cl)c5)cc4)C(C)C3=O)nn2)cc1 (stereo unspecified) | inactive
COc1ccc(C)c(Cn2c(-c3nonc3N)nc3ccccc32)c1 | 5.17 µM (active)
COc1ccc(S(=O)(=O)N(C)C[C@H]2Oc3c(NC(=O)Nc4ccc5c(c4)OCO5)cccc3C(=O)N([C@H](C)CO)C[C@@H]2C)cc1 | inactive
CCCCN(CCCC)CC(O)Cn1c2ccccc2c(=O)c2ccccc21 (stereo unspecified) | 7.31 µM (active)
C=CCC[C@H](Cc1ccc(F)cc1)C(=O)OC[C@@H](NC(=O)[C@@H](CC=C)CC(=O)N[C@H](CO)Cc1ccccc1)C(C)(C)C | inactive
COc1ccc(C2=Nn3c(nnc3-c3ccccc3OC)SC2)cc1OC1CCCC1 | 2.31 µM (active)
COc1cccc(CNc2nc(C(F)(F)F)nc3ccccc23)c1 | inactive
O=C(c1cccc(S(=O)(=O)N2CCCCCC2)c1)N1CCN(Cc2ccccc2)CC1 | inactive
CN(CCc1ccccc1)C(=O)c1cccc(NC(=O)Cc2cccc(NC(=O)C3CCCN(C(=O)C4CCC4)C3)c2)c1 (stereo unspecified) | inactive
Cc1noc(C)c1NC(=O)Nc1cccc2c1O[C@H](CN(C)S(=O)(=O)c1c(C)noc1C)[C@@H](C)CN([C@H](C)CO)C2=O | inactive
Cc1ccc(-c2cc(=O)c3ccc(Cl)cc3[nH]2)cc1 | inactive
NNC(=O)c1ccc(Cl)cc1Cl | inactive
O=C(Nc1cccc(-c2cscn2)c1)C1CCN(Cc2ccsc2)CC1 | inactive
O=C(CN1C(=O)/C(=C\c2ccccc2F)SC1=S)Nc1nc2ccccc2s1 | inactive
COc1ccccc1C(=O)CSc1cccc[n+]1[O-] | inactive
